Reference: the antibiotic and cytotoxicity screens of Wong et al. (2023)
Screen size: about 39,000 compounds; about 500 (1.3%) were called active. The list comes from a sample in which actives are over-represented; it also holds similar structures and randomly drawn compounds.

system: S. aureus RN4220; assay: growth inhibition call (relative growth <= 0.2); settings: 50 µM

| Structure (SMILES) | growth inhibition call |
| --- | --- |
| Cc1ccc(OC(=O)N(C)C[C@H]2OCc3ccccc3-c3c(n(C)c4ccccc34)C(=O)N([C@@H](C)CO)C[C@@H]2C)cc1 | inactive |
| CNCC(=O)c1ccc(O)c(O)c1 | inactive |
| C[C@@]12NC(=O)CN1CCc1ccccc12 | inactive |
| CCCCCCCCCC(=O)O[C@@H]1[C@@H](C)[C@]2(O)[C@@H](C=C(CO)C[C@]3(O)C(=O)C(C)=C[C@@H]23)[C@@H]2C(C)(C)[C@@]12OC(=O)CCCCCCCCC | inactive |
| CC(=CCn1c[n+](C)c2c(N)ncnc21)CCC1(C)C(C)CCC2(C)C(C)=CCCC21.[Cl-] (configuration not stated) | active |
| CC12CCC(O)CC1CCC1C2CC(O)C2(C)C(C3=CC(=O)OC3)CCC12O (configuration not stated) | inactive |
| CC[C@@]1(O)C[C@H](O[C@H]2C[C@H](N(C)C)[C@H](O)[C@H](C)O2)c2c(cc3c(c2O)C(=O)c2c(O)ccc(O)c2C3=O)[C@H]1C(=O)OC | inactive |
| CNC1C(O)C(OC2C(N)CC(N)C(OC3OC(C(C)O)C(O)C(O)C3N)C2O)OCC1(C)O (configuration not stated) | active |
| Oc1ccc(Cl)cc1Cc1cc(Cl)ccc1O | inactive |
| COc1cc2c3cc1Oc1c(OC)c(OC)cc4c1[C@@H](Cc1cccc(c1)Oc1ccc(c(O)c1)C[C@@H]3N(C)CC2)N(C)CC4 | inactive |
| CN1C(=O)C(O)N=C(c2ccccc2)c2cc(Cl)ccc21 (configuration not stated) | inactive |
| c1nc(N2CCN3CCC[C@H]3C2)c2[nH]cnc2n1 | inactive |
| OCC(Br)(Br)Br | inactive |
| CCCCCCCCCc1ccc(O)cc1 | inactive |
| [O-][n+]1ccccc1[S][Zn][S]c1cccc[n+]1[O-] | active |
| CC(=O)[O][Hg][c]1ccccc1 | inactive |
| CCC(COC(=O)c1cc(OC)c(OC)c(OC)c1)(c1ccccc1)N(C)C.O=C(O)C=CC(=O)O (configuration not stated) | inactive |
| CCCCOC(=O)C1=CC(=O)CC(C)(C)O1 | inactive |
| CN1C[C@H](C(=O)N[C@]2(C)O[C@@]3(O)[C@@H]4CCCN4C(=O)[C@H](Cc4ccccc4)N3C2=O)C=C2c3cccc4[nH]cc(c34)C[C@H]21 | inactive |
| CN(C)C(=O)CCC(=O)N1C[C@H]2C[C@@H]1CN2 | inactive |
| CC(=O)[O][PbH2][O]C(C)=O | inactive |

| Structure (SMILES) | growth inhibition call |
| --- | --- |
| C[C@H](O)[C@@]12[C@H]3CC=C[C@@H]1N2CC3 (some centres not stated) | inactive |
| COCCCNC(=O)C1[C@@H]2CC[C@H]1CNC2 (some centres not stated) | inactive |
| O=C(O)C[C@H]1CC[C@@H]2NC[C@H](O)COC[C@H]2O1 | inactive |
| CN[C@@H]1[C@@H](O)[C@@H](O[C@@H]2[C@H](O)[C@@H](O[C@H]3O[C@H]([C@@H](C)O)[C@@H](O)[C@H](O)[C@H]3N)[C@H](N)C[C@@H]2N)OC[C@]1(C)O | inactive |
| C[C@@H]1CN([C@@H](C)CO)C(=O)CCCn2cc(nn2)CO[C@@H]1CN(C)C(=O)Oc1cccc2ccccc12 | inactive |
| CC(C)[N+](C)(CCC(C(N)=O)(c1ccccc1)c1ccccc1)C(C)C.[I-] | inactive |
| C[C@H]1O[C@H](O[C@H]2[C@H](O)[C@@H](O)[C@@H](O)[C@H](O)[C@@H]2O)[C@@H](N)C[C@@H]1NC(=N)C(=O)O | inactive |
| C[C@H]1O[C@H](C[N+](C)(C)C)C[C@@H]1O | inactive |
| CN1C(=O)[C@@]23C[C@]4([C@@]56C[C@]78SS[C@](CO)(C(=O)N7[C@@H]5Nc5ccccc56)N(C)C8=O)c5ccccc5N[C@H]4N2C(=O)[C@@]1(CO)SS3 | active |
| Cl.Oc1noc2c1CCNC2 | inactive |
| C[C@@]1(O)[C@H](O)[C@@H](CO)O[C@H]1n1ccc2c(N)ncnc21 | inactive |
| CC(=O)N[C@@H]1[C@H](O[C@@H]2O[C@H](C[C@@H](O)[C@H]3O[C@@H](n4ccc(=O)[nH]c4=O)[C@H](O)[C@@H]3O)[C@H](O)[C@H](O)[C@H]2NC(=O)/C=C/CCCCCCCCC(C)C)O[C@@H](CO)[C@H](O)[C@H]1O | active |
| CCCC[C@@H](C)[C@@H](OC(=O)C[C@@H](CC(=O)O)C(=O)O)[C@H](C[C@@H](C)C[C@H](O)CCCC[C@@H](O)C[C@H](O)[C@H](C)N)OC(=O)C[C@@H](CC(=O)O)C(=O)O | inactive |
| O=C1C=C2C(=CCOC2O)O1 (configuration not stated) | active |
| CCCC12CNCC(C)(CNC1)C2=O | inactive |
| CC1=C(O)C(=O)C=C2C1=CC=C1C2(C)CCC2(C)C3CC(C)(C(=O)O)CCC3(C)CCC12C (configuration not stated) | inactive |
| O[C@H]1[C@H](O)[C@@H](O)CN2CC[C@H](O)[C@H]12 | inactive |
| C[C@H]1CN([C@@H](C)CO)C(=O)CCCn2nncc2CO[C@H]1CN(C)C(=O)Oc1ccc2ccccc2c1 | inactive |
| C=C[C@H]1[C@H](O[C@@H]2O[C@H](CO)[C@@H](O)[C@H](O)[C@H]2O)OC=C2C(=O)OCC[C@H]21 | inactive |
| CC=Cc1ccc2c(c1)OCO2 | inactive |
| CO[C@@H]1C[C@@H](C[C@H]2CC[C@H](C)[C@H]([C@@H](C)C(=O)O)O2)O[C@]2(O[C@](C)([C@H]3CC[C@@](C)([C@H]4O[C@@H]([C@H]5O[C@@](O)(CO)[C@H](C)C[C@@H]5C)C[C@@H]4C)O3)C[C@H]2C)[C@@H]1C | active |

| Structure (SMILES) | growth inhibition call |
| --- | --- |
| CNC(=O)Oc1ccc2c(c1)C1(C)CCN(C)C1N2C.O=S(=O)(O)O (configuration not stated) | inactive |
| C#CCOS(=O)OC1CCCCC1Oc1ccc(C(C)(C)C)cc1 (configuration not stated) | inactive |
| c1ccc2cc3c(cc2c1)-c1cccc2cccc-3c12 | inactive |
| CNC(C)C(O)c1ccccc1.Cl (configuration not stated) | inactive |
| CC1=C2CC3C(CC=C4CC(O)CCC43C)C2CCC12OC1CC(C)CNC1C2C (configuration not stated) | inactive |
| CCCCC(=O)N1C[C@@H]2CCNC[C@@H]21 | inactive |
| O=[N+]([O-])c1cc(O)c(O)c([N+](=O)[O-])c1 | inactive |
| CC(C)(CN)CNc1ccc([N+](=O)[O-])c2cccnc12 | inactive |
| Cc1cc2c(C(C)C)c(O)c(O)c(C=O)c2c(O)c1-c1c(C)cc2c(C(C)C)c(O)c(O)c(C=O)c2c1O | inactive |
| C=C(C)[C@@H]1CCC(C)=C[C@H]1c1c(O)cc(CCCCC)cc1O | active |
| COP(=S)(OC)Oc1cc(Cl)c(Cl)cc1Cl | active |
| NC(=O)c1cc([N+](=O)[O-])cc([N+](=O)[O-])c1 | inactive |
| N#Cc1nn(-c2c(Cl)cc(C(F)(F)F)cc2Cl)c(N)c1S(=O)C(F)(F)F (configuration not stated) | inactive |
| O=[N+]([O-])c1ccc(O)c([N+](=O)[O-])c1 | active |
| Clc1cc2c(cc1Cl)Oc1cc(Cl)c(Cl)cc1O2 | inactive |
| C[C@@H](N)Cc1c[nH]c2ccc(O)cc12 | inactive |
| CC(=O)OC1CC(OC2C(O)CC(OC3C(O)CC(OC4CCC5(C)C(CCC6C5CC(O)C5(C)C(C7=CC(=O)OC7)CCC65O)C4)OC3C)OC2C)OC(C)C1OC1OC(CO)C(O)C(O)C1O (configuration not stated) | inactive |
| O=C1[O][SbH]23[O]C(=O)C([O]2)C2[O][SbH]4([O]C(=O)C([O]4)C1[O]3)[O]C2=O | inactive |
| O=C([O-])Cc1ccccc1.[Na+] | inactive |
| C[N+]1(C)C2CC(OC(=O)C(CO)c3ccccc3)CC1C1OC12.[Br-] (configuration not stated) | inactive |
